# Measurements reported in PMC8384837, “Expanding the binding specificity for RNA recognition by a PUF domain”.
# Positions count from the first letter of the chain named.
# Tests used:
# Test in all cases: yeast three-hybrid, YBZ-1, SC-Leu-His + 0.5 mM 3-AT, 4 days
# Conditions in all cases: tags: N-Gal4 AD-HA kept; label: inside an RPR1-promoter hybrid RNA with tandem MS2 sites; ssRNA
# [1] = target: PUM1 PUF domain R5-KHL (Homo sapiens, UniProt Q14671 828-1176, C1007K;R1008H;Q1011L)
# In short: (§1)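 The interaction score is the log change in variant frequency from input to selection. Scores were computed in log2 with a pseudocount of 1 for absent variants, using Illumina sequencing of PCR-amplified repeat regions. The input came from four days on SC-Leu and the selection from four days on SC-Leu-His + 0.5 mM 3-AT. The cells were strain YBZ-1 (LexA–MS2 coat fusion, HIS3 reporter) co-expressing Pumilio-1 PUF domain libraries and matching RNA elements from a centromeric plasmid.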
# [2] = target: T1, PUM1 PUF domain R6-KWR (Homo sapiens, UniProt Q14671 828-1176, N1043K;Y1044W;Q1047R)
# T1 sequence: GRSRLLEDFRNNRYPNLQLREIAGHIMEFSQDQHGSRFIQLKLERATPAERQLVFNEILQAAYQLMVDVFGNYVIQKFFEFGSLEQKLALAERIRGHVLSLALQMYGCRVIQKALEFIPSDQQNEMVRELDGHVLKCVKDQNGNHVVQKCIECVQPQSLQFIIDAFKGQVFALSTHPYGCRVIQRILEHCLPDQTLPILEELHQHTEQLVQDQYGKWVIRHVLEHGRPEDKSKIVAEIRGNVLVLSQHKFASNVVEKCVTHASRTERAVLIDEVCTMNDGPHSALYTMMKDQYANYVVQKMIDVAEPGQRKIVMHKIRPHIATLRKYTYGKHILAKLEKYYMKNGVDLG
# In short: as §1
# [3] = target: PUM1 PUF domain R7-QRD (Homo sapiens, UniProt Q14671 828-1176, S1079Q;N1080R;E1083D)
# In short: as §1
# [4] = target: T2, PUM1 PUF domain R6-LWV (Homo sapiens, UniProt Q14671 828-1176, N1043L;Y1044W;Q1047V)
# T2 sequence: T1 sequence with K216L, R220V
# In short: as §1
# [5] = target: PUM1 PUF domain R3-GWI (Homo sapiens, UniProt Q14671 828-1176, C935G;R936W;Q939I)
# In short: as §1
# [6] = target: PUM1 PUF domain R1-KWE (Homo sapiens, UniProt Q14671 828-1176, S863K;R864W;Q867E)
# In short: as §1
# [7] = target: PUM1 PUF domain R3-RQG (Homo sapiens, UniProt Q14671 828-1176, C935R;R936Q;Q939G)
# In short: as §1
# [8] = target: PUM1 PUF domain R2-KLQ (Homo sapiens, UniProt Q14671 828-1176, N899K;Y900L)
# In short: as §1
# [9] = target: PUM1 PUF domain R4-DYN (Homo sapiens, UniProt Q14671 828-1176, N971D;H972Y;Q975N)
# In short: as §1
sequence,measurement,setting,value
GGCUAGAACUAGUGGAUCCCCCGGCGCCCGGCGGCUCGAGCCCGGGUAAGUGUUAAUAGUCUGCAUGCCGCCGGGCGCCAUGCCUGCAGGUCGACUCUAGAAAACAUG,binding signal,[1],5.83 log2 enrichment (interaction score)
GGCUAGAACUAGUGGAUCCCCCGGCGCCCGGCGGCUCGAGCCCGGGUAAGUGUAAAUAGUCUGCAUGCCGCCGGGCGCCAUGCCUGCAGGUCGACUCUAGAAAACAUG,binding signal,[2],6.69 log2 enrichment (interaction score)
same,binding signal,[3],2.72 log2 enrichment (interaction score)
same,binding signal,[4],3.67 log2 enrichment (interaction score)
same,binding signal,[5],2.68 log2 enrichment (interaction score)
GGCUAGAACUAGUGGAUCCCCCGGCGCCCGGCGGCUCGAGCCCGGGUAAGUGUAAAUCGUCUGCAUGCCGCCGGGCGCCAUGCCUGCAGGUCGACUCUAGAAAACAUG,binding signal,[6],4.74 log2 enrichment (interaction score)
GGCUAGAACUAGUGGAUCCCCCGGCGCCCGGCGGCUCGAGCCCGGGUAAGUGUAAUUAGUCUGCAUGCCGCCGGGCGCCAUGCCUGCAGGUCGACUCUAGAAAACAUG,binding signal,[7],4.14 log2 enrichment (interaction score)
GGCUAGAACUAGUGGAUCCCCCGGCGCCCGGCGGCUCGAGCCCGGGUAAGUGAAAAUAGUCUGCAUGCCGCCGGGCGCCAUGCCUGCAGGUCGACUCUAGAAAACAUG,binding signal,[4],2.8 log2 enrichment (interaction score)
GGCUAGAACUAGUGGAUCCCCCGGCGCCCGGCGGCUCGAGCCCGGGUAAGUGUAAAGAGUCUGCAUGCCGCCGGGCGCCAUGCCUGCAGGUCGACUCUAGAAAACAUG,binding signal,[8],3.21 log2 enrichment (interaction score)
GGCUAGAACUAGUGGAUCCCCCGGCGCCCGGCGGCUCGAGCCCGGGUAAGUGUAUAUAGUCUGCAUGCCGCCGGGCGCCAUGCCUGCAGGUCGACUCUAGAAAACAUG,binding signal,[9],5.22 log2 enrichment (interaction score)
